Source: PubChem BioAssay (several laboratories)
ADAM17 inh: inhibitors of human ADAM17. AID 720648. recombinant ADAM17, EDANS/DABCYL FRET peptide cleavage. 370,000 tested, 0.83% active. inhibition, % at 6.95 µM. P78536;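 active = inhibition above the mean of compounds lying between control limits plus 3 SD, set per campaign, cut at about 8.5% in these data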;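 note: 0% = DMSO-only wells as the low control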
ADAM10 inh: inhibitors of human ADAM10; O14672; recombinant ADAM10, EDANS/DABCYL FRET peptide cleavage, 3 h; inhibition, % at 7 µM; 370,000 tested, 0.62% active;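 active = inhibition above a per-campaign cutoff equal to the mean of compounds falling between control-based bounds plus 3 SD, cut at about 20% in these data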;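 note: 0% = DMSO wells while the 100% control is not disclosed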
Target sequence (O14672 214-748 limits assumed): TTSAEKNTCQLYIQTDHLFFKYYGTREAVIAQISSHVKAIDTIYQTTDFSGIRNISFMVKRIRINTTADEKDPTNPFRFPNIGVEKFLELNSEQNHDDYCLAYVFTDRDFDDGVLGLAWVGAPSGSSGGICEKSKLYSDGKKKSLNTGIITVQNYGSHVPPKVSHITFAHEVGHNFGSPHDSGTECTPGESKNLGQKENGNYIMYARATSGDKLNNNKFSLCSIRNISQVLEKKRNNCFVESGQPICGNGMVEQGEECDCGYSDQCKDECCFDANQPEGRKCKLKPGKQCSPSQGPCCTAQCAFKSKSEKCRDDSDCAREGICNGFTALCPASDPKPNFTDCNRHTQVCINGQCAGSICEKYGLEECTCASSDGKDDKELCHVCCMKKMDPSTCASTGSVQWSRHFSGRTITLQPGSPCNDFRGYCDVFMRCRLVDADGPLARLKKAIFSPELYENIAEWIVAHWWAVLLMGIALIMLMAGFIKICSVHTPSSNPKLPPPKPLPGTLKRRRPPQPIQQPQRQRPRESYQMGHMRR
KLK7 zymogen act: activators of human kallikrein-7 zymogen; P49862; AID 652039; activation, % at 7 µM; 370,000 tested, 0.9% active; purified proKLK7, EDANS-DABCYL substrate fluorescence; 100% is mature enzyme control, 0% vehicle;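 active = activation above the mean of all tested compounds plus 3 SD, computed per campaign excluding outliers beyond control limits, cut at about 13% in these data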
Pemphigus Ab inh: human desmoglein-3 autoantibody binding inhibition; DSG3-coupled beads, scFv-anti-DSG3-GFP binding, flow cytometry; hits give low values; binding (percent of control), % at 10 µM; 310,000 tested, 0.48% active; P32926;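 active = binding more than 3 SD below its plate's average and above zero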;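 note: hits lower antibody fragment binding to DSG3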
MPTP block: blocks calcium-induced mitochondrial swelling. AID 602449. 360,000 tested, 1.4% active. isolated mouse mitochondria, Ca2+ swelling absorbance, 30 min. inhibition, % at 10 µM;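 active = inhibition of 50% or more, scaled per plate between neutral and stimulator controls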;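 note: 0% = DMSO wells given calcium and 100% = 1 mM EGTA wells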
rCAG binder: molecules binding r(CAG) RNA repeats | r(CAG) RNA repeat, TO-PRO-1 dye displacement fluorescence | inhibition, % at 3 µM | 370,000 tested, 1.3% active;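 active = inhibition above the plate cutoff, the mean of all test compounds on that plate plus 3 SD, cut at about 35% in these data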;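 note: 0% = DMSO alone and 100% = 100 µM mitoxantrone as full dye displacement; higher means more dye released from RNA so lower well fluorescence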
Rh123 counter: membrane potential counter-screen of mitochondrial pore inhibitors; 5,000 tested, 78% active; AID 624504; inhibition, % at 10 µM; shares compounds with MPTP block; isolated mitochondria, Rhodamine 123 fluorescence; in the data active = inhibition above about 22%;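 note: 0% = DMSO vehicle and 100% = positive control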
MPTP swell DR: MPTP inhibition, dose response swelling confirmation. shares compounds with MPTP block. isolated mitochondria swelling, absorbance. IC50, µM. 780 tested, 58% active; in the data active = IC50 below about 20 µM
MPTP cs DR: active in counter-screen for permeability transition pore inhibitors; shares compounds with MPTP block; isolated mitochondria counterscreen, fluorescence read-out; IC50, µM; 780 tested, 49% active; in the data active = IC50 below about 80 µM
* hit, by the source's call; i = inactive; / = no result given. Sampled rows, rich in hits. Any-hit rate of the full collection: about 4.7%.

SMILES	ADAM17 inh	ADAM10 inh	KLK7 zymogen act	Pemphigus Ab inh	MPTP block	rCAG binder	Rh123 counter	others
CN1CCC2(CC1)Nc1nc(SCc3ccc(Cl)cc3)nn1C1=C2CN(C)CC1	-1	4	0	101	63*	-6	-14	MPTP swell DR=9.7*;MPTP cs DR=>80
CC(=O)OC12CCCN(C1)/C(=C/c1ccc(Cl)cc1)C2 (centres undefined)	-7	-15	0	/	/	1	/
CC(C)(C)C1(C)OC(=O)C(=Cc2ccc(OCC(=O)Nc3ccccc3)cc2)C(=O)O1 (centres undefined)	/	/	/	104	67*	/	-3
CC1=C(C(=O)OC(C)C)C(c2ccc(Cl)cc2)n2c(s/c(=C\c3ccc(OCC(=O)O)cc3)c2=O)=N1 (centres undefined)	-3	-5	0	124	-1	27	/
FC(F)(F)c1cc(Cl)c2nc(-c3ccco3)c(Cc3ccccc3C(F)(F)F)n2c1	1	7	0	/	0	58*	/
O=S(=O)(c1ccc(F)cc1)N1CCCc2nc(-c3ccc(Br)cc3)ccc21	-1	-7	0	/	/	1	/
CNc1snc(C)c1C(=O)OC(C)C(=O)Nc1ccccc1 (centres undefined)	-4	-9	0	101	-3	2	/
Cc1ccc(NC(=O)C(C)c2ccc(-c3ccccc3)c(F)c2)cc1 (centres undefined)	7	19	0	102	89*	6	110*
CN1CCN(C2=Cc3ccc(Cl)cc3Sc3ccc(F)cc32)CC1	2	2	-1	113	95*	-3	-9
c1ccc(CNc2nc(-c3cccs3)nc3ccccc23)cc1	-1	-4	0	93	51*	12	58*
CC1(C(=O)Nc2ccccc2)Cc2c(-c3cccc(C(F)(F)F)c3)ccnc2O1 (centres undefined)	3	3	0	/	2	0	/
CCCS(=O)(=O)NC(=O)C1(C)CCN(C(=O)c2ccnc(Cl)c2)C1 (centres undefined)	-2	-7	0	/	0	0	/
O=C(NC(NC(=S)N1CCOCC1)C(Cl)(Cl)Cl)c1ccc(Cl)cc1 (centres undefined)	0	-1	0	83	67*	5	83*
COc1ccc(/C=C2\Oc3cc(OCC(=O)N4CC(O)C[C@H]4C(=O)O)ccc3C2=O)c(OC)c1OC (some centres undefined)	-3	-24	1	106	-2	26	/
Cc1ccc(C(OCC(O)CNC(CO)C(O)c2ccc([N+](=O)[O-])cc2)c2ccccc2)cc1 (centres undefined)	3	9	-1	/	85*	-1	-10	MPTP swell DR=17*;MPTP cs DR=62*
Cc1cc(N2CCC(C)CC2)nc(NCc2ccccc2)n1	-1	-10	-1	102	91*	6	111*
CCC(=O)Oc1ccc2c(C)cc(=O)oc2c1C(=O)CC	-28	-72	7	103	4	-2	/
OC(c1ccc(Cl)c(Cl)c1)c1ncc(-c2ccc(Cl)cc2)[nH]1 (centres undefined)	7	11	0	/	31	3	/
S=C(NCc1ccc(Cl)cc1)NC1CCN(Cc2ccccc2)CC1	7	13	0	99	71*	-3	24*
CCCC(=O)NC(=S)Nc1ccc(S(=O)(=O)N2CCc3ccccc32)cc1	4	11	0	109	18	5	/
COc1ccccc1-c1cnc(C(O)c2ccc(C)cc2C)[nH]1 (centres undefined)	-6	-8	1	/	0	0	/
CN(C)CC(O)c1ccc(C=Cc2ccc(Cl)cc2)cc1 (centres undefined)	-13	-38	-2	96	97*	4	-11	MPTP swell DR=17*;MPTP cs DR=>80
CCOC(=O)COc1ccc(S(=O)(=O)NCc2cccnc2)cc1	-3	-8	0	101	0	-6	/
C=CCNCCOCCOc1ccc(Cl)cc1C(C)(C)C	0	2	0	113	92*	1	-9	MPTP swell DR=11*;MPTP cs DR=>80
OC(COc1ccc(Br)cc1)CN1CCC(Cc2ccccc2)CC1 (centres undefined)	1	4	0	80	64*	-5	-3	MPTP swell DR=6.3*;MPTP cs DR=34*
SMILES	ADAM17 inh	ADAM10 inh	KLK7 zymogen act	Pemphigus Ab inh	MPTP block	rCAG binder	Rh123 counter	others
O=C(CSc1nccc(=O)[nH]1)Nc1ccc2ccccc2c1	-5	-16	0	104	-1	9	/
CC(=O)CCc1ccc(OCC(O)CNCCOc2ccc(C)cc2)cc1 (centres undefined)	-1	3	0	/	74*	-6	-9	MPTP swell DR=i;MPTP cs DR=>80
CCCCC(=O)NC(NC(=S)N1CCOCC1)C(Cl)(Cl)Cl (centres undefined)	-2	2	-1	127	0	0	/
COC(=O)c1ccc(NC(=O)Nc2cccc(F)c2)cc1	2	9	-1	92	85*	10	87*
O=C(NC(NNc1ccc([N+](=O)[O-])cc1)(C(F)(F)F)C(F)(F)F)c1ccc(Cl)cc1	7	19	0	106	98*	3	78*
CSCC[C@H](NC(=O)[C@H](Cc1ccccc1)n1c(=O)[nH]c2ccccc2c1=O)C(=O)N[C@@H](Cc1ccccc1)C(=O)O	-3	-19	0	100	-3	17	/
COc1ccccc1NS(=O)(=O)c1cccc(C(=O)NC2CCN(Cc3ccccc3)CC2)c1	/	/	/	178	80*	/	87*
O=C(O)c1ccccc1NS(=O)(=O)c1ccc(NN=Cc2ccc(F)cc2)c([N+](=O)[O-])c1	/	/	/	93	32	/	/
COc1ccc(NC(=O)c2ccccc2F)cc1Cl	-5	-3	0	104	0	1	/
COC(=O)[C@]1(C#N)CC(=O)N(CC(C)C)[C@@H]1c1ccccc1	-2	-6	-1	/	/	-1	/
O=C(Nc1ccc(Cl)c(Cl)c1)Nc1nnc(CC2=CCCCC2)s1	-5	3	0	87	89*	2	11	MPTP swell DR=3.5*;MPTP cs DR=<2.5*
CCCCc1ccc(NC(=S)NCc2cccc(OC)c2)cc1	6	19	0	90	70*	-2	91*
O=C(Cc1ccc(Cl)cc1)Nc1ccc(SC(F)F)cc1	7	19	0	92	92*	-2	105*
CCOC(=O)[C@]12CCCC=C1N(CCC1=CCCCC1)C(=O)[C@H](CC(=O)NCCCN1CCCC1=O)C2	-4	-10	0	/	0	-1	/
CC(C)S(=O)(=O)c1csc(NC(=O)Nc2cc(Cl)ccc2Cl)c1Cl	-5	-9	0	/	86*	4	76*
COc1ccc(NS(=O)(=O)c2ccc(N3CCCC3)c(NC(=S)Nc3cccc(C)c3C)c2)cc1	5	12	-1	110	6	15	/
O=C(N/N=C/c1c(O)ccc2ccccc12)c1[nH]ncc1Br	3	6	-4	99	55*	24	55*
